# From PubChem BioAssay AID504834 (National Center for Advancing Translational Sciences (NCATS), 2011)
# In all, about 320,000 compounds went through this assay and about 22,000 (6.9%) were called active. Where a call stands in place of a potency, no number is given. Another 27% or so got no clear call; they are omitted. Calls come from the whole dose curve; as a rule, active = well fitted inhibition curve with a large enough effect; inconclusive = small, poorly fitted or top-dose-only effect, or another doubt; inactive = no such curve, though single readings can be large or run the other way. For the sample, actives were picked, then their nearest neighbours and some compounds at random.
# Assay: Primary qHTS for delayed death inhibitors of the malarial parasite plastid, 96 hour incubation
# Conditions: P. falciparum luciferase reporter growth; series mostly up to 28.7 µM
# Outline: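 Plates of compound plus infected erythrocytes (2% hematocrit, 0.05% parasitemia final) incubate 96 hours, 37 C, 5% CO2. Detection reagent added; reduced luminescence from the parasites' luciferase reporter flags inhibition.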
# Potency is the fitted concentration of half-maximal effect.
row,SMILES,Potency
1,Cc1ccc(-c2noc(CCC(=O)Nc3ccccc3N3CCN(C)CC3)n2)cc1,inactive
2,COC(=O)[C@@H]1CC(O)CN1C(=O)C12CC3CC(CC(C3)C1)C2 (stereo not given in full),inactive
3,CC(=O)Nc1ccc(NC(=O)c2ccc3c(c2)C(=O)N(c2ccccc2C)C3=O)cc1,inactive
4,O=C(CN1CCN(c2ccc(F)cc2)CC1)Nc1ccccc1,inactive
5,O=C(N/N=C/c1ccc([N+](=O)[O-])o1)c1cc([N+](=O)[O-])cc([N+](=O)[O-])c1O,inactive
6,COc1ccc(-c2cc(C(=O)NCCCN3CCOCC3)no2)cc1,inactive
7,COc1ccc(CCN=C2SCC(=O)N2C)cc1OC,inactive
8,CC(C)NC(=O)CSc1nnc(COc2ccccc2Cl)o1,inactive
9,Nc1c(N(CCO)C(=O)C2CCCCC2)c(=O)[nH]c(=O)n1Cc1ccccc1,inactive
10,Cc1nc2ccc(S(=O)(=O)N(C)CC(=O)NC(C)c3ccccc3)cc2s1 (stereo not given),inactive
11,COc1ccc(/C=C/c2nnc(NC(=O)C(C)C)s2)cc1,inactive
12,O=C(NCCCn1ccnc1)C1CCCN(S(=O)(=O)c2cc(Cl)ccc2Cl)C1 (stereo not given),inactive
13,CC(CCc1ccc(O)cc1)NCc1ccc(Cl)cc1Cl (stereo not given),inactive
14,COc1ccc(CNC(=O)COc2ccccc2C(=O)c2cnn(-c3ccccc3)c2)cc1OC,inactive
15,COc1cccc(Cn2cc(/C=N/NC(=O)c3cc(O)cc(O)c3)c3ccccc32)c1,inactive
16,O=C(Nc1ccccc1F)C1C2C=CC3(O2)C1C(=O)N(c1cccnc1)C3C(=O)NC1CCCCC1 (stereo not given),13.1 µM (active)
17,CCCNC(=O)OC[C@H]1O[C@H](CCO/N=C/[C@@H](NS(=O)(=O)c2ccc(C)cc2)[C@H](C)/C=C/CC(=O)OC)C=C[C@@H]1Oc1ccc(OC)cc1,7.38 µM (active)
18,CN(NS(=O)(=O)c1cccs1)c1ncc(C(F)(F)F)cc1Cl,inactive
19,Cc1ccc(CN2CCNC(=O)C2CC(=O)NCc2csc(C(C)C)n2)cc1 (stereo not given),11.7 µM (active)
20,Cc1ccc(S(=O)(=O)NC(=O)COc2ccccc2C)cc1,inactive
21,COc1cc(NC(=O)C2CCN(c3cnccn3)CC2)cc(OC)c1,2.62 µM (active)
22,O=C(COC(=O)CCOc1ccccc1)Nc1cc(S(=O)(=O)N2CCCCC2)ccc1Cl,inactive
23,CCS(=O)(=O)Nc1cc(C(=O)OC)ccc1C(=O)OC,10.4 µM (active)
24,O=C1N=C(N2CCOCC2)S/C1=C\C=C/c1ccccc1,inactive
25,O=C(NCCCN1CCCC1=O)c1ccc(S(=O)(=O)Nc2ccccc2)cc1,inactive
26,Cc1ccc(-c2c[n+](CC(=O)Nc3ccccc3)c3n2CCC3)cc1,3.7 µM (active)
27,O=C(NCc1ccc2c(c1)OCO2)C(=O)NCC1OCCN1S(=O)(=O)c1ccc(F)cc1 (stereo not given),inactive
28,Cc1ccc(SCC(=O)NNC(=O)c2ccc(S(C)(=O)=O)cc2)cc1,inactive
29,Cc1ccc(S(=O)(=O)N2CC(C)N(S(C)(=O)=O)C2)cc1 (stereo not given),inactive
30,Cc1cccc(C(=O)NCc2nnc(SC(C)C(=O)Nc3nnc(C)s3)n2C)c1 (stereo not given),inactive
